Test results taken from PubChem BioAssay (NCATS).
Inconclusive results are not listed. Active and inactive are the calls of the source. Calls follow the shape of the dose curve; as a rule, active = well fitted curve in the direction sought with a large enough effect; inconclusive = small, poorly fitted or top-dose-only effect, or another doubt; inactive = no such curve, though single readings can be large; an effect the other way counts as inactive or inconclusive.

Experiments:
CRL-7250 [1] = assay: Cytotoxic Profiling of Annotated Libraries Using Quantitative High-Throughput Screening (AID 1296008); conditions: Five cell lines viability, CellTiter-Glo ATP luminescence, 48-72 h; max response: hits give low values; also: nearly all actives have a fitted effect of over 60% in size; as to max response: % is scaled to controls: 0 for no effect and ±100 for the full control effect
In short: (§1)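 Cells exposed to compounds for 48 or 72 hr at 37 degrees Celsius. Viability read as ATP-coupled luminescence with CellTiter-Glo after 10 min at room temperature.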

HEK293 = assay: as above; conditions: Five cell lines viability, CellTiter-Glo ATP luminescence, 48-72 h; max response: hits give low values
In short: as §1

HaCat [2] = assay: as above; conditions: Five cell lines viability, CellTiter-Glo ATP luminescence, 48-72 h; max response: hits give low values
In short: as §1

KB-3-1 = assay: as above; conditions: Five cell lines viability, CellTiter-Glo ATP luminescence, 48-72 h; max response: hits give low values
In short: as §1

NIH3T3 [3] = assay: as above; conditions: Five cell lines viability, CellTiter-Glo ATP luminescence, 48-72 h; max response: hits give low values
In short: as §1

CRL-7250 [4] = assay: qHTS assay to identify novel small-molecules to repurpose for Merkel cell carcinoma treatment (AID 1296009); conditions: MCC and control cell lines, CellTiter-Glo viability, 72 h; at 44.8 µM (top of the series) unless noted; also: nearly all actives have a fitted effect of over 60% in size
In short: (§2)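 CellTiter-Glo luminescence after 72 hr compound exposure at 37 degree celsius gave cell viability. Libraries NPC and MIPE were run as 8- and 11-point dose responses; RLUs normalized to DMSO (negative) and no-cell (cytotoxicity) controls.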

HACAT [5] = assay: as above; conditions: MCC and control cell lines, CellTiter-Glo viability, 72 h; at 44.8 µM (top of the series) unless noted
In short: as §2

C33A = assay: Primary qHTS to identify gynecologic anti-cancer compounds using libraries of approved drugs and bioactive compounds (AID 1345084); conditions: Gynecologic cancer cell panel viability, ATPlite luminescence, 48 h; series mostly up to 57.5 µM; also: % is scaled to controls: 0 for no effect and ±100 for the full control effect; nearly all actives have a fitted effect of over 55% in size
In short: (§3)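 Cells, 1,000 per well, plated 16 h, then exposed 48 h at 37 C to compounds. Viability by ATPlite luminescence after 15 min at room temperature.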

CASKI = assay: as above; conditions: Gynecologic cancer cell panel viability, ATPlite luminescence, 48 h; series mostly up to 57.5 µM
In short: as §3

Es-2 = assay: as above; conditions: Gynecologic cancer cell panel viability, ATPlite luminescence, 48 h; series mostly up to 57.5 µM
In short: as §3

HeLa = assay: as above; conditions: Gynecologic cancer cell panel viability, ATPlite luminescence, 48 h; series mostly up to 57.5 µM
In short: as §3

NIH3T3 [6] = assay: qHTS assay to identify novel small-molecules to repurpose for Merkel cell carcinoma treatment (AID 1296009); conditions: MCC and control cell lines, CellTiter-Glo viability, 72 h; at 44.8 µM (top of the series) unless noted; also: nearly all actives have a fitted effect of over 60% in size
In short: as §2

CAOV3 = assay: Primary qHTS to identify gynecologic anti-cancer compounds using libraries of approved drugs and bioactive compounds (AID 1345084); conditions: Gynecologic cancer cell panel viability, ATPlite luminescence, 48 h; series mostly up to 57.5 µM; also: % is scaled to controls: 0 for no effect and ±100 for the full control effect; nearly all actives have a fitted effect of over 55% in size
In short: as §3

HEK293T = assay: qHTS assay to identify novel small-molecules to repurpose for Merkel cell carcinoma treatment (AID 1296009); conditions: MCC and control cell lines, CellTiter-Glo viability, 72 h; at 44.8 µM (top of the series) unless noted; also: nearly all actives have a fitted effect of over 60% in size
In short: as §2

O=C(N1CCOCC1)N1CCN(c2ccc(Cl)cc2)CC1
inactive: outcome (CRL-7250 [1]) | max response (HEK293) -0.253% | outcome (HaCat [2]) | max response (KB-3-1) 6.75% | outcome (NIH3T3 [3]) | outcome (CRL-7250 [4]) | outcome (HACAT [5]) | Potency (C33A) | Potency (CASKI) | Potency (Es-2) | Potency (HeLa)

COC1=CC(=O)O[C@@H](CCc2ccccc2)C1
inactive: outcome (CRL-7250 [1]) | max response (HEK293) 0.422% | max response (HaCat [2]) 3.86% | outcome (KB-3-1) | outcome (NIH3T3 [3]) | outcome (CRL-7250 [4]) | outcome (NIH3T3 [6]) | Potency (C33A) | Potency (CAOV3) | Potency (CASKI) | Potency (Es-2) | Potency (HeLa)

CN1C(=O)N(c2ccc(C#N)c(C(F)(F)F)c2)C(=O)[C@]1(CO)c1ccccc1
inactive: outcome (CRL-7250 [1]) | max response (HEK293) -8.53% | max response (HaCat [2]) 1.18% | outcome (KB-3-1) | outcome (NIH3T3 [3]) | outcome (CRL-7250 [4]) | outcome (NIH3T3 [6]) | Potency (C33A) | Potency (CAOV3) | Potency (CASKI) | Potency (HeLa)

CCC(C)(OC(C)=O)C(=O)O[C@H]1[C@H](OC(C)=O)C[C@@H]2[C@@](C)([C@@H]3C[C@H]4C=CO[C@H]4O3)[C@H](C)C[C@H](OC(C)=O)[C@@]2(COC(C)=O)[C@@]12CO2 (stereo partly specified)
inactive: outcome (CRL-7250 [1]) | outcome (HEK293) | outcome (HaCat [2]) | max response (KB-3-1) 8.14% | outcome (NIH3T3 [3]) | outcome (CRL-7250 [4]) inactive [at 17.4 µM] | outcome (HACAT [5]) inactive [at 17.4 µM] | outcome (HEK293T) inactive [at 17.4 µM] | Potency (C33A) | Potency (CAOV3) | Potency (CASKI) | Potency (Es-2) | Potency (HeLa)

COC(=O)C1(C)CCC(O)C2(C)c3cc(O)c(C(C)C)cc3C(O)C(OC(C)=O)C12 (stereo unspecified)
inactive: outcome (CRL-7250 [1]) | max response (HEK293) 3.05% | outcome (HaCat [2]) | outcome (KB-3-1) | max response (NIH3T3 [3]) 3.45% | outcome (CRL-7250 [4]) inactive [at 17.4 µM] | outcome (HACAT [5]) inactive [at 17.4 µM] | Potency (C33A) | Potency (CAOV3) | Potency (CASKI) | Potency (Es-2) | Potency (HeLa)

OCCCCC#Cc1cncc(OC[C@@H]2CCN2)c1
inactive: outcome (CRL-7250 [1]) | max response (HEK293) -3.98% | outcome (HaCat [2]) | max response (KB-3-1) -3.78% | outcome (NIH3T3 [3]) | outcome (CRL-7250 [4]) | outcome (HACAT [5]) | outcome (NIH3T3 [6]) | Potency (C33A) | Potency (CASKI) | Potency (Es-2) | Potency (HeLa)

Clc1ccc(OCC2=NCCN2)cc1Cl
inactive: outcome (CRL-7250 [1]) | outcome (HEK293) | outcome (HaCat [2]) | max response (KB-3-1) 6.44% | outcome (NIH3T3 [3]) | outcome (CRL-7250 [4]) | outcome (HACAT [5]) | outcome (HEK293T) | Potency (C33A) | Potency (CAOV3) | Potency (CASKI) | Potency (Es-2) | Potency (HeLa)

O=C(O)c1ccnc2cc(C(OCCN3CCCCC3)c3ccccc3Cl)[nH]c12 (stereo unspecified)
inactive: outcome (CRL-7250 [1]) | outcome (HEK293) | outcome (HaCat [2]) | outcome (KB-3-1) | max response (NIH3T3 [3]) -0.205% | outcome (CRL-7250 [4]) | outcome (HACAT [5]) | outcome (HEK293T) | Potency (C33A) | Potency (CASKI) | Potency (Es-2) | Potency (HeLa)

O=C1C[C@@H]2OCC=C3CN4CC[C@]56c7ccccc7N1[C@H]5[C@H]2[C@H]3C[C@H]46
inactive: outcome (CRL-7250 [1]) | max response (HEK293) -6.49% | outcome (HaCat [2]) | max response (KB-3-1) -9.91% | outcome (KB-3-1) | max response (NIH3T3 [3]) 3.86% | outcome (CRL-7250 [4]) | outcome (HACAT [5]) | Potency (C33A) | Potency (CAOV3) | Potency (CASKI) | Potency (Es-2) | Potency (HeLa)

CC[C@H]1CN2CC[C@H]1C[C@@H]2[C@@H](O)c1ccnc2ccc(OC)cc12
inactive: outcome (CRL-7250 [1]) | outcome (HEK293) | outcome (HaCat [2]) | max response (KB-3-1) 5.11% | outcome (NIH3T3 [3]) | outcome (CRL-7250 [4]) | outcome (HACAT [5]) | outcome (HEK293T) | outcome (NIH3T3 [6]) | Potency (C33A) | Potency (CASKI) | Potency (Es-2) | Potency (HeLa)

COc1c(C(C)C)cc2c(c1O)[C@@]1(C(=O)O)CCCC(C)(C)C1CC2 (stereo partly specified)
inactive: outcome (CRL-7250 [1]) | outcome (HEK293) | max response (HaCat [2]) 0.977% | outcome (KB-3-1) | max response (NIH3T3 [3]) 0.972% | outcome (CRL-7250 [4]) | outcome (HEK293T) | Potency (C33A) | Potency (CAOV3) | Potency (CASKI) | Potency (Es-2) | Potency (HeLa)

CCCN1CCO[C@H]2c3cc(O)ccc3OC[C@@H]21
inactive: outcome (CRL-7250 [1]) | outcome (HEK293) | max response (HaCat [2]) 3.96% | outcome (KB-3-1) | outcome (NIH3T3 [3]) | outcome (CRL-7250 [4]) | outcome (HEK293T) | Potency (C33A) | Potency (CASKI) | Potency (Es-2) | Potency (HeLa)

C=C1[C@@H]2CC[C@@]3(C)[C@H](c4ccoc4)OC(=O)C[C@]13O[C@H]1CC(=O)C(C)(C)[C@H](C(OC(C)=O)C(=O)OC)[C@]12C (stereo partly specified)
inactive: outcome (CRL-7250 [1]) | max response (HEK293) -1.58% | outcome (HaCat [2]) | max response (KB-3-1) -6.59% | max response (NIH3T3 [3]) -2.92% | outcome (CRL-7250 [4]) inactive [at 17.4 µM] | outcome (HACAT [5]) inactive [at 17.4 µM] | Potency (C33A) | Potency (CASKI) | Potency (Es-2) | Potency (HeLa)
